PubChem BioAssay
For some assays here: Entries with a potency or affinity are not part of this list. Calls of active or inactive are those of the source.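 The calls were made as follows, unless noted: active = calcium signal cut by more than 3 SD below the full-agonist control yet still positive, in both repeats and the earlier primary screen; inactive = the rest.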

Legend:
[1] = tested on: TRPC4 beta (transient receptor potential cation channel C4), mouse; experiment: activators of mouse TRPC4 channel, confirmation, cell-based, Fluo4 calcium, HEK293 TRPC4beta/mu-opioid, duplicates, 10 µM (AID 2426;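 active = fluorescence ratio normalized to control raised more than 50% in primary screen plus both repeat runs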); settings: Fluo4 calcium fluorescence, at 10 µM; stronger effect = higher value
[2] = tested on: transient receptor potential cation channel C4 beta (TRPC4), mouse; experiment: activators of mouse TRPC4 channel, confirmation, cell-based, second round, Fluo4, HEK293 TRPC4beta/mu-opioid, 1 µM (AID 2461;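 active = primary screen active and over 50% activation in each of two duplicate runs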); settings: Fluo4 calcium fluorescence, at 1 µM; stronger effect = higher value
[3] = tested on: TRPC4 (transient receptor potential cation channel C4 beta), mouse; experiment: positive allosteric modulators of mouse TRPC4, confirmation, cell-based, second round, Fluo-4, HEK293 TRPC4beta/mu-opioid, 1 µM (AID 2554;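 active = primary screen hit whose fluorescence ratio, in both repeats, exceeds the weak agonist control mean by 3 SD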); settings: DAMGO EC20, Fluo-4 calcium flux, at 1 µM; stronger effect = higher value
[4] = tested on: TRPC4 beta (transient receptor potential cation channel C4), mouse; experiment: positive allosteric modulators of mouse TRPC4, confirmation, cell-based, Fluo-4, HEK293 TRPC4beta/mu-opioid (AID 2555;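 active = primary screen hit whose calcium fluorescence ratio, in both repeats, exceeds the weak agonist control mean by 3 SD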); settings: DAMGO EC20, Fluo-4 calcium flux, at 10 µM; stronger effect = higher value
[5] = biological target: Short transient receptor potential channel 4 (Mus musculus) (UniProt Q9QUQ5); experiment: inhibitors of mouse TRPC4 channel, confirmation, cell-based, Fluo4, HEK293 TRPC4beta/mu-opioid (AID 2636); settings: DAMGO, Fluo4 calcium flux, at 10 µM; stronger effect = higher value
[6] = biological target: Short transient receptor potential channel 4 (Mus musculus) (UniProt Q9QUQ5); experiment: inhibitors of mouse TRPC4 channel, confirmation, cell-based, second round, Fluo4, HEK293 TRPC4beta/mu-opioid, 1 µM (AID 2637;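 active = calcium signal ratio cut to more than 3 SD under the fully stimulated control mean yet still positive, in both repeats and the primary screen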;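 as to inhibition: percent of integrated ratio relative to wells lacking test compound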); settings: Fluo4 calcium flux, DAMGO, at 1 µM; stronger effect = higher value
[7] = biological target: Short transient receptor potential channel 4 (Mus musculus) (UniProt Q9QUQ5); experiment: mouse TRPC4 channel activators, dose response, cell-based, HEK293 TRPC4/mu-opioid, Fluo-4 calcium (AID 434937;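 active = primary screen activator hit with a dose response curve and TRPC4 channel activation at any tested dose; inactive = no activation, no dose response, or not a primary hit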)
[8] = biological target: Short transient receptor potential channel 4 (Mus musculus) (UniProt Q9QUQ5); experiment: TRPC4 positive allosteric modulators, dose response, cell-based, HEK293 TRPC4/mu-opioid, Fluo-4 calcium, EC20 DAMGO (AID 434941;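 active = earlier screen potentiator hit that boosts the TRPC4 ion channel at some dose, with a dose response; inactive = no potentiation, no dose response, or not a prior hit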;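 also: calcium entry triggered by an EC20 dose of DAMGO at the co-expressed mu-opioid receptor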)
[9] = biological target: Short transient receptor potential channel 6 (Mus musculus) (UniProt Q61143); experiment: inhibition of mouse TRPC6 channel, confirmation, selectivity assay for TRPC4 inhibitor project, cell-based, HEK293, membrane potential dye, duplicate (AID 434948;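 active = active in primary screen and both duplicates, each dropping signal beyond three positive-control SD with fluorescence still positive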); settings: HEK293 TRPC6, membrane potential dye fluorescence, at 10 µM, stimulated with maximal-effect acetylcholine; stronger effect = higher value
[10] = biological target: Short transient receptor potential channel 6 (Mus musculus) (UniProt Q61143); experiment: activation of mouse TRPC6 channel, confirmation, selectivity assay for TRPC4 activator project, cell-based, HEK293, membrane potential dye, duplicate (AID 434950;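 active = membrane potential signal rise above negative control mean plus 3 SD in both duplicates, also active in the earlier TRPC4 screen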;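 as to activation: 0% = buffer only wells and 100% = acetylcholine maximal-effect wells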); settings: HEK293 TRPC6, membrane potential fluorescence, at 10 µM; stronger effect = higher value
[11] = biological target: Short transient receptor potential channel 6 (Mus musculus) (UniProt Q61143); experiment: TRPC6 potentiation by TRPC4 potentiator hits, confirmation, selectivity assay for TRPC4 potentiator project, HEK293 cells, membrane potential dye, duplicate (AID 434952;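 active = compound raising the membrane signal above positive-control mean plus 3 SD in both repeats, and a primary screen hit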); settings: HEK293 TRPC6, membrane potential dye fluorescence, at 10 µM, maximal acetylcholine added after compound; stronger effect = higher value
[12] = biological target: Short transient receptor potential channel 4 (Mus musculus) (UniProt Q9QUQ5); experiment: calcium flux activators in TRPC4/5HT1a cells, counter-screen for TRPC4 activator project, cell-based, second counter screen, HEK293 TRPC4/5HT1a, Fluo-4 (AID 434977;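 active = calcium signal rise above buffer-control mean plus 5 SD in both duplicates, and also a hit in the primary screen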); settings: Fluo-4 calcium flux, at 10 µM; stronger effect = higher value
[13] = calcium flux inhibitors in TRPC4/5HT1a cells, confirmation, counter-screen for TRPC4 inhibitor project, cell-based, second counter screen, HEK293 TRPC4/5HT1a, Fluo-4 (AID 434978;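 active = primary screen active whose calcium signal fell more than 3 SD beyond the full-serotonin control mean in both duplicate plates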;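 as to outcome: serotonin given first at submaximal then at maximal dose after compound preincubation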); settings: Fluo-4 calcium flux, at 10 µM, serotonin added to trigger calcium flux; stronger effect = higher value
[14] = tested on: TRPC4 (mouse), co-expressed with 5HT1a in HEK293; experiment: calcium flux potentiators in TRPC4/5HT1a cells, confirmation, counter-screen for TRPC4 potentiator project, cell-based, second counter screen, HEK293 TRPC4/5HT1a, Fluo-4 (AID 434979;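 active = signal rise over 3 SD above mean of control wells given weak agonist, in both repeats and first screen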); settings: Fluo-4 calcium flux, at 10 µM, serotonin added at its EC20 dose; stronger effect = higher value
[15] = calcium flux activation in mu-opioid HEK293 cells, confirmation, counter-screen for TRPC4 activator project, cell-based, HEK293 mu-opioid receptor line (AID 449723;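 active = hit in primary screen, with calcium signal over 5 SD above buffer well mean in both duplicates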;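 also: counter screen cells carry the mu-opioid receptor alone and lack TRPC4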); settings: Fluo-4 calcium fluorescence, at 10 µM; stronger effect = higher value
[16] = calcium flux enhancement in mu-opioid HEK293 cells, confirmation, counter-screen for TRPC4 allosteric potentiator project, cell-based, HEK293 mu-opioid receptor line (AID 449724;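 active = calcium signal rise more than 3 SD above the low-dose agonist control mean, in both duplicate plates and the primary screen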); settings: Fluo-4 calcium flux, at 10 µM, compound added before EC20 DAMGO stimulus; stronger effect = higher value

Short transient receptor potential channel 6 (Mus musculus), sequence (Q61143 whole entry, looked up): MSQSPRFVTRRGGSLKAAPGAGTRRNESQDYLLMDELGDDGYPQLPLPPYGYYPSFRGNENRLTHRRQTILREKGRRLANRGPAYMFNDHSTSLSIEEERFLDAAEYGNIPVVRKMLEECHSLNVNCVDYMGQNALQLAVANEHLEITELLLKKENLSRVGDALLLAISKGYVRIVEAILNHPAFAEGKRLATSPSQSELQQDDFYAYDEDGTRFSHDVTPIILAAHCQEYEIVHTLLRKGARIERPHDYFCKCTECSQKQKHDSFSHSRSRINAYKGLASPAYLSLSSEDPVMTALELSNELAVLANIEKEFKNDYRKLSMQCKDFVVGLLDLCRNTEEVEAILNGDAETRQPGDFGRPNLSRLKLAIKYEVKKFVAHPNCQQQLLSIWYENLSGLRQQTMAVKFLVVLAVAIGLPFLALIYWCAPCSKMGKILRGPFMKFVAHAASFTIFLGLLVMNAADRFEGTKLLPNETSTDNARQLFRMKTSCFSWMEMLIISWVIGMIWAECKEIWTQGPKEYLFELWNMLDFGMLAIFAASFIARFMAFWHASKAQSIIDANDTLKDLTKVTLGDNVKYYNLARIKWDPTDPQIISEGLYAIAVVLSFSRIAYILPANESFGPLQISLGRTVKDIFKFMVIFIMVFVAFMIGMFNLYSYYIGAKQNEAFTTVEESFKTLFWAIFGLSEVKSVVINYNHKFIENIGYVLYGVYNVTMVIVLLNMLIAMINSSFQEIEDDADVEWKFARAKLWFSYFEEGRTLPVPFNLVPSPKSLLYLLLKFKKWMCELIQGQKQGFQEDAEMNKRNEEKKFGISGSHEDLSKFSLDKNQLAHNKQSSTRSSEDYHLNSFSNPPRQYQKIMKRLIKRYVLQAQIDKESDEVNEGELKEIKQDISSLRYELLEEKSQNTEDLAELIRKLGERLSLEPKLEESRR
Short transient receptor potential channel 4 (Mus musculus), sequence (Q9QUQ5 whole entry, looked up): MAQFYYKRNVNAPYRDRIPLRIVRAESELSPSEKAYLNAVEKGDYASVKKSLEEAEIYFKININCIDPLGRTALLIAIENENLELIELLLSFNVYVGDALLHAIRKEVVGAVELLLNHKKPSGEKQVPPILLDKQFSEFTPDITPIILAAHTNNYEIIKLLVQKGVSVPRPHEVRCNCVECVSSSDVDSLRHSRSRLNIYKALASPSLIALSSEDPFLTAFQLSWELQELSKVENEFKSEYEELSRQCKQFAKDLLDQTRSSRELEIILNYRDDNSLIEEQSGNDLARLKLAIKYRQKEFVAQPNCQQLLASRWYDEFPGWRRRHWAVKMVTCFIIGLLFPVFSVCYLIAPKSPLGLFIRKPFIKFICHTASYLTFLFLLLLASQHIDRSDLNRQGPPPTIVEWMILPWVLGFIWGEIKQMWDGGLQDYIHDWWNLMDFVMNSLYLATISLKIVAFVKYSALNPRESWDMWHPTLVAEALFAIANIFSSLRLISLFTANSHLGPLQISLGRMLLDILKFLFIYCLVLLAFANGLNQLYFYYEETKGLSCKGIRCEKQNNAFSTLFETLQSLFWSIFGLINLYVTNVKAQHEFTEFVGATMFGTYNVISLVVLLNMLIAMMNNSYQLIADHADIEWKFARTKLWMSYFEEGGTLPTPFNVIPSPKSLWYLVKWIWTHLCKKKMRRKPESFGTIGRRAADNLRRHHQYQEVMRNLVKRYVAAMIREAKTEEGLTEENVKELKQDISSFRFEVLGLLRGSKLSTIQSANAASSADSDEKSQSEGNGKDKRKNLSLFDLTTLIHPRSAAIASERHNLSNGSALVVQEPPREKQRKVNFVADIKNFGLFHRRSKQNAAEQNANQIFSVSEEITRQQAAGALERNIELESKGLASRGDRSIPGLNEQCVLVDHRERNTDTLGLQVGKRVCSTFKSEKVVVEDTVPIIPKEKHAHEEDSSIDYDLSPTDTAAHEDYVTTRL

CCOc1ccc(CN2CCN(C(=O)c3ccccc3)CC2)cc1
active: inhibition [5] 79% | inhibition [13] 44.7%
inactive: outcome [1] | outcome [2] | outcome [3] | outcome [4] | outcome [6] | outcome [7] | outcome [8] | outcome [9] | outcome [10] | outcome [11] | outcome [12] | outcome [14] | outcome [15] | outcome [16]

Cc1ccc(NC(=O)CN2CCc3ccccc3C2)cc1S(=O)(=O)N1CCOCC1
active: inhibition [5] 92% | inhibition [6] 46% | activation [10] 30.5%
inactive: outcome [1] | outcome [2] | outcome [3] | outcome [4] | outcome [7] | outcome [8] | outcome [9] | outcome [11] | outcome [12] | outcome [13] | outcome [14] | outcome [15] | outcome [16]

CCCc1cc(=O)[nH]c(SCC(=O)Nc2sc3c(c2C#N)CCCC3)n1
inactive: outcome [1] | outcome [2] | outcome [3] | outcome [4] | outcome [6] | outcome [7] | outcome [8] | outcome [9] | outcome [10] | outcome [11] | outcome [12] | outcome [13] | outcome [14] | outcome [15] | outcome [16]
active: inhibition [5] 85%

COc1ccc2c(C)cc(N3CCCCCC3)nc2c1
active: inhibition [5] 96% | inhibition [6] 63% | inhibition [9] 33.5% | inhibition [13] 20.8%
inactive: outcome [1] | outcome [2] | outcome [3] | outcome [4] | outcome [7] | outcome [8] | outcome [10] | outcome [11] | outcome [12] | outcome [14] | outcome [15] | outcome [16]

Cc1ccc(NC(=O)CSCC(=O)OCc2cc(=O)oc3cc(O)ccc23)c(C)c1
inactive: outcome [1] | outcome [2] | outcome [3] | outcome [4] | outcome [6] | outcome [7] | outcome [8] | outcome [9] | outcome [10] | outcome [11] | outcome [12] | outcome [13] | outcome [14] | outcome [15] | outcome [16]
active: inhibition [5] 80%

Cc1nc2ccccc2n1CCOc1ccc(F)cc1
inactive: outcome [1] | outcome [2] | outcome [3] | outcome [4] | outcome [7] | outcome [8] | outcome [9] | outcome [10] | outcome [11] | outcome [12] | outcome [14] | outcome [15] | outcome [16]
active: inhibition [5] 95% | inhibition [6] 79% | inhibition [13] 7.92%

COc1ccccc1N(C(=O)c1snc(C(N)=O)c1N)C(C(=O)NCc1ccccc1)c1ccc(C)o1 (stereo not drawn)
inactive: outcome [1] | outcome [2] | outcome [3] | outcome [4] | outcome [5] | outcome [7] | outcome [8] | outcome [9] | outcome [10] | outcome [11] | outcome [12] | outcome [14] | outcome [15] | outcome [16]
active: inhibition [6] 49% | inhibition [13] 25.3%

CCN(C(=O)c1c(-c2ccccc2Cl)noc1C)C1CCCCC1
inactive: outcome [1] | outcome [2] | outcome [3] | outcome [4] | outcome [6] | outcome [7] | outcome [8] | outcome [9] | outcome [10] | outcome [11] | outcome [12] | outcome [14] | outcome [15] | outcome [16]
active: inhibition [5] 71% | inhibition [13] 38.5%
